According to ChEMBL document CHEMBL1961873, “Compounds: GSK PKIS; Assays: Nanosyn kinase panel” (2012):
Several values for one entry are separate records, joined by “and”; a condition that tells them apart may be missing. Equal entries are not always repeated.

target: MAP kinase-interacting serine/threonine-protein kinase 2 (Homo sapiens) (UniProt Q9HBH9); settings: at 1 µM
Sequence (Q9HBH9 whole entry, looked up): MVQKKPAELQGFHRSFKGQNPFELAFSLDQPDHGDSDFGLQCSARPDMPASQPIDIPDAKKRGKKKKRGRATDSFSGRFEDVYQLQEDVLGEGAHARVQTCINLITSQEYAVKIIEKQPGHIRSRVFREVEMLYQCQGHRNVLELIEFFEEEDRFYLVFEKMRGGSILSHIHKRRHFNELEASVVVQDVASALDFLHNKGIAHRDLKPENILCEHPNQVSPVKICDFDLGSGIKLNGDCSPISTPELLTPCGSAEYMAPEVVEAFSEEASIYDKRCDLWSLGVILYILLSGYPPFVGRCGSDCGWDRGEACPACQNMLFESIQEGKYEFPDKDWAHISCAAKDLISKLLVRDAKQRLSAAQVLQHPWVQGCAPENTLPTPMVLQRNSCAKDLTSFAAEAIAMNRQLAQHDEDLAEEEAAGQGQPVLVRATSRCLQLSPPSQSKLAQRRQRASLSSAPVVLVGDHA

**Q.** Which inhibition does the source give for `Fc1ccc(Nc2nccc(-c3c(-c4ccc(C(F)(F)F)cc4)nn4ncccc34)n2)cc1F` here?
**A.** 2.32%

**Q.** How did the inhibition turn out when `NS(=O)(=O)c1ccc(N/N=C2\C(=O)Nc3cccc(CCc4ccncc4)c32)cc1` was run?
**A.** 1.83%

**Q.** Which inhibition does the source give for `CCS(=O)(=O)c1ccc(OC)c(Nc2ncc(-c3cccc(F)c3)o2)c1` here?
**A.** 12.2%

**Q.** `COc1ccc(-c2nn3ncccc3c2-c2ccnc(Nc3ccc(F)c(F)c3)n2)cc1` was tested. Which inhibition did it give?
**A.** 6.26%

**Q.** For `COc1cc(N2CCN(C(C)C)CC2)ccc1Nc1nc(Nc2cccc3ncccc23)c2cc[nH]c2n1`, which inhibition is on record?
**A.** 1.91%

**Q.** With `N#Cc1ccc2c(-c3ccnc(NC4CC4)n3)c(-c3ccc(F)cc3)nn2c1` as the molecule, how does the inhibition read?
**A.** 1.03%

**Q.** `CNC(=O)c1cncc(/C=C/c2ccccc2C)c1` was tested. Which inhibition did it give?
**A.** 14.9%

**Q.** With `CS(=O)(=O)Nc1ccc(-c2ccc3c(NC(=O)C4CC4)n[nH]c3c2)cc1` as the molecule, how does the inhibition read?
**A.** 1.32%

**Q.** Which inhibition does the source give for `CS(=O)(=O)Nc1ccc(-c2cc(-c3ccccc3)cc(C(N)=O)c2N)cc1` here?
**A.** 3.27%

**Q.** With `Cc1ccc(-c2cc3c(NC(=O)C4CC4)ncnc3o2)cc1` as the molecule, how does the inhibition read?
**A.** 5.77%

**Q.** For `c1ccc(-c2n[nH]cc2-c2ccnc(-c3ccc(OCCn4ccnc4)cc3)c2)nc1`, which inhibition is on record?
**A.** 7.2%

**Q.** `CCN1CCC(C(=O)Nc2n[nH]c3nnc(-c4cccc(F)c4F)cc23)CC1` was tested. Which inhibition did it give?
**A.** 1.47%

**Q.** Which inhibition does the source give for `COC(=O)Nc1nc2ccc(Oc3ccc(NC(=O)Nc4cc(C(F)(F)F)ccc4F)cc3)cc2s1` here?
**A.** 7.88%

**Q.** `Cc1cc(O)cc(C)c1/C=C/c1cncc(C(N)=O)c1` was tested. Which inhibition did it give?
**A.** 37.8%

**Q.** Which inhibition does the source give for `Fc1cccc(COc2ccc(Nc3ncncc3C#Cc3ccccc3)cc2Cl)c1` here?
**A.** 6.84%

**Q.** How did the inhibition turn out when `COc1cc(N2CCN(C(C)C)CC2)ccc1Nc1nc(Nc2cccc(F)c2C(=O)O)c2cc[nH]c2n1` was run?
**A.** 5.1%

**Q.** `COc1ccccc1-c1cc(/C=C2\C(=O)Nc3ncc(Br)cc32)cc(Br)c1O` was tested. Which inhibition did it give?
**A.** 40.1%

**Q.** `Nc1nccc(-c2c(-c3ccc(F)cc3)ncn2C2CCNCC2)n1` was tested. Which inhibition did it give?
**A.** 4.75% and 1.44%

**Q.** With `CN1CCC(C(=O)Nc2n[nH]c3nc(-c4ccc(O)cc4)c(Br)cc23)CC1` as the molecule, how does the inhibition read?
**A.** 36.9% and 34.7%

**Q.** For `NS(=O)(=O)c1cccc(N/C=C2\C(=O)Nc3ccccc32)c1`, which inhibition is on record?
**A.** 2.05%

**Q.** How did the inhibition turn out when `CS(=O)(=O)CCNCc1ccc(-c2ccc3ncnc(Nc4ccc(OCc5cccc(C(F)(F)F)c5)cc4)c3c2)o1` was run?
**A.** 5.47%

**Q.** With `Cc1cc(O)cc(C)c1/C=C/c1cncc(C(=O)OC(C)(C)C)c1` as the molecule, how does the inhibition read?
**A.** 9.67%

**Q.** Which inhibition does the source give for `CC1=C(C(=O)Nc2ccc3[nH]nc(C)c3c2)C(c2ccc(C(F)(F)F)cc2)CC(=O)N1` (configuration not stated) here?
**A.** 4.23%

**Q.** How did the inhibition turn out when `Cn1c(-c2nonc2N)nc2cnccc21` was run?
**A.** 16.9%

**Q.** `O=C(O[C@H]1CN[C@H](C#Cc2cc3ncnc(Nc4ccc(OCc5cccc(F)c5)c(Cl)c4)c3s2)C1)N1CCOCC1` was tested. Which inhibition did it give?
**A.** 13.2%

**Q.** How did the inhibition turn out when `CCS(=O)(=O)c1ccc(OC)c(Nc2ncc(-c3cccc(C(C)=O)c3)o2)c1` was run?
**A.** 6.18%

**Q.** How did the inhibition turn out when `Cc1c2ccc(N(C)c3ccnc(Nc4cccc(S(N)(=O)=O)c4)n3)cc2nn1C` was run?
**A.** 3.7%

**Q.** For `COc1cc(Nc2ncc(-c3ccccc3)o2)cc(OC)c1`, which inhibition is on record?
**A.** 12.4%

**Q.** How did the inhibition turn out when `CNC(=O)c1ncccc1Nc1nc(Nc2cc3c(cc2OC)CCCN3C(=O)CN(C)C)nc2[nH]ccc12` was run?
**A.** 1.54%

**Q.** For `CN(c1ccc(NC(=O)NCCN2CCOCC2)cc1)c1ccnc(Nc2ccc(CS(C)(=O)=O)cc2)n1`, which inhibition is on record?
**A.** 9.63%

**Q.** How did the inhibition turn out when `c1cnn2ncc(-c3ccnc(NCCCN4CCOCC4)n3)c2c1` was run?
**A.** 7.83%

target: Serine/threonine-protein kinase MARK2 (Homo sapiens) (UniProt Q7KZI7); settings: at 0.1 µM;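 note: mean percent inhibition of PAR-1Balpha kinase activity, reported from the GSK PKIS screen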
Sequence (Q7KZI7 whole entry): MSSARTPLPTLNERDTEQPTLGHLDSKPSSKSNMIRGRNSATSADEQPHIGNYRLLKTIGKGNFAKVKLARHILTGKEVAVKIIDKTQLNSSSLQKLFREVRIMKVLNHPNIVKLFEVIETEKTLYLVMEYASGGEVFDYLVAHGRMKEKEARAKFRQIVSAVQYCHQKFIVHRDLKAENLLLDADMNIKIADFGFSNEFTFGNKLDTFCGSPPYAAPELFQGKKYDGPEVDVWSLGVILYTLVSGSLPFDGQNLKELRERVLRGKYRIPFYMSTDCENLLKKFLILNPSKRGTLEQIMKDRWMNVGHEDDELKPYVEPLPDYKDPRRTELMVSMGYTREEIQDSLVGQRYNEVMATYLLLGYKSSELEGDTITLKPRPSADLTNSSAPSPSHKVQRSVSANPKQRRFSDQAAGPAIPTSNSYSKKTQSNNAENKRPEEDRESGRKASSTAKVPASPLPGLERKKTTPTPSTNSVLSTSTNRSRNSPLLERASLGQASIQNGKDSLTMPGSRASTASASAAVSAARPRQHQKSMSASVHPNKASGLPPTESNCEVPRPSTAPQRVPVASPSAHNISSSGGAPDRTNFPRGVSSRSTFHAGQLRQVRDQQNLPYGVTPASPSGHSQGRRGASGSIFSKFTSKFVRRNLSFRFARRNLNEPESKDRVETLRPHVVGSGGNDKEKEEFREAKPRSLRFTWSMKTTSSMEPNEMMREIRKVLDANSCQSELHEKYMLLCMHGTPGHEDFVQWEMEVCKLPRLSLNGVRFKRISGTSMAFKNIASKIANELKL

**Q.** With `Fc1ccc(Nc2nccc(-c3c(-c4ccc(C(F)(F)F)cc4)nn4ncccc34)n2)cc1F` as the molecule, how does the inhibition read?
**A.** -0.1%

**Q.** How did the inhibition turn out when `NS(=O)(=O)c1ccc(N/N=C2\C(=O)Nc3cccc(CCc4ccncc4)c32)cc1` was run?
**A.** 0.98%

**Q.** `CCS(=O)(=O)c1ccc(OC)c(Nc2ncc(-c3cccc(F)c3)o2)c1` was tested. Which inhibition did it give?
**A.** 2.49%

**Q.** For `COc1ccc(-c2nn3ncccc3c2-c2ccnc(Nc3ccc(F)c(F)c3)n2)cc1`, which inhibition is on record?
**A.** 0.52%

**Q.** Which inhibition does the source give for `COc1cc(N2CCN(C(C)C)CC2)ccc1Nc1nc(Nc2cccc3ncccc23)c2cc[nH]c2n1` here?
**A.** -0.66%

**Q.** `N#Cc1ccc2c(-c3ccnc(NC4CC4)n3)c(-c3ccc(F)cc3)nn2c1` was tested. Which inhibition did it give?
**A.** -0.15%

**Q.** With `CNC(=O)c1cncc(/C=C/c2ccccc2C)c1` as the molecule, how does the inhibition read?
**A.** 1.19%

**Q.** For `CS(=O)(=O)Nc1ccc(-c2ccc3c(NC(=O)C4CC4)n[nH]c3c2)cc1`, which inhibition is on record?
**A.** -0.79%

**Q.** How did the inhibition turn out when `CS(=O)(=O)Nc1ccc(-c2cc(-c3ccccc3)cc(C(N)=O)c2N)cc1` was run?
**A.** -0.25%

**Q.** With `Cc1ccc(-c2cc3c(NC(=O)C4CC4)ncnc3o2)cc1` as the molecule, how does the inhibition read?
**A.** 1.3%

**Q.** How did the inhibition turn out when `c1ccc(-c2n[nH]cc2-c2ccnc(-c3ccc(OCCn4ccnc4)cc3)c2)nc1` was run?
**A.** -0.46%

**Q.** With `CCN1CCC(C(=O)Nc2n[nH]c3nnc(-c4cccc(F)c4F)cc23)CC1` as the molecule, how does the inhibition read?
**A.** -2.48%

**Q.** With `COC(=O)Nc1nc2ccc(Oc3ccc(NC(=O)Nc4cc(C(F)(F)F)ccc4F)cc3)cc2s1` as the molecule, how does the inhibition read?
**A.** -8.34%

**Q.** `Cc1cc(O)cc(C)c1/C=C/c1cncc(C(N)=O)c1` was tested. Which inhibition did it give?
**A.** 0.97%

**Q.** Which inhibition does the source give for `Fc1cccc(COc2ccc(Nc3ncncc3C#Cc3ccccc3)cc2Cl)c1` here?
**A.** 0.96%

**Q.** How did the inhibition turn out when `COc1cc(N2CCN(C(C)C)CC2)ccc1Nc1nc(Nc2cccc(F)c2C(=O)O)c2cc[nH]c2n1` was run?
**A.** 1.11%

**Q.** `COc1ccccc1-c1cc(/C=C2\C(=O)Nc3ncc(Br)cc32)cc(Br)c1O` was tested. Which inhibition did it give?
**A.** -0.96%

**Q.** With `Nc1nccc(-c2c(-c3ccc(F)cc3)ncn2C2CCNCC2)n1` as the molecule, how does the inhibition read?
**A.** 0.15% and 0.08%

**Q.** `CN1CCC(C(=O)Nc2n[nH]c3nc(-c4ccc(O)cc4)c(Br)cc23)CC1` was tested. Which inhibition did it give?
**A.** 1.43% and -2.51%

**Q.** Which inhibition does the source give for `NS(=O)(=O)c1cccc(N/C=C2\C(=O)Nc3ccccc32)c1` here?
**A.** 2.99%

**Q.** How did the inhibition turn out when `CS(=O)(=O)CCNCc1ccc(-c2ccc3ncnc(Nc4ccc(OCc5cccc(C(F)(F)F)c5)cc4)c3c2)o1` was run?
**A.** 0.72%

**Q.** With `Cc1cc(O)cc(C)c1/C=C/c1cncc(C(=O)OC(C)(C)C)c1` as the molecule, how does the inhibition read?
**A.** 0.13%

**Q.** `CC1=C(C(=O)Nc2ccc3[nH]nc(C)c3c2)C(c2ccc(C(F)(F)F)cc2)CC(=O)N1` (configuration not stated) was tested. Which inhibition did it give?
**A.** 0.75%

**Q.** `Cn1c(-c2nonc2N)nc2cnccc21` was tested. Which inhibition did it give?
**A.** 0.44%

**Q.** For `O=C(O[C@H]1CN[C@H](C#Cc2cc3ncnc(Nc4ccc(OCc5cccc(F)c5)c(Cl)c4)c3s2)C1)N1CCOCC1`, which inhibition is on record?
**A.** 6.4%

**Q.** `CCS(=O)(=O)c1ccc(OC)c(Nc2ncc(-c3cccc(C(C)=O)c3)o2)c1` was tested. Which inhibition did it give?
**A.** -1.1%

**Q.** `Cc1c2ccc(N(C)c3ccnc(Nc4cccc(S(N)(=O)=O)c4)n3)cc2nn1C` was tested. Which inhibition did it give?
**A.** 1.14%

**Q.** How did the inhibition turn out when `COc1cc(Nc2ncc(-c3ccccc3)o2)cc(OC)c1` was run?
**A.** -1.15%

**Q.** Which inhibition does the source give for `CNC(=O)c1ncccc1Nc1nc(Nc2cc3c(cc2OC)CCCN3C(=O)CN(C)C)nc2[nH]ccc12` here?
**A.** 2.14%

**Q.** With `CN(c1ccc(NC(=O)NCCN2CCOCC2)cc1)c1ccnc(Nc2ccc(CS(C)(=O)=O)cc2)n1` as the molecule, how does the inhibition read?
**A.** 0.88%

**Q.** For `c1cnn2ncc(-c3ccnc(NCCCN4CCOCC4)n3)c2c1`, which inhibition is on record?
**A.** -1.43%
